In PubChem BioAssay (NCATS):
Inconclusive results are not listed. Calls of active or inactive are those of the source. Calls follow the shape of the dose curve; as a rule, active = well fitted curve in the direction sought with a large enough effect; inconclusive = small, poorly fitted or top-dose-only effect, or another doubt; inactive = no such curve, though single readings can be large; an effect the other way counts as inactive or inconclusive.

Experiments:
Hek293T = test: Primary qHTS to identify gynecologic anti-cancer compounds using libraries of approved drugs and bioactive compounds (AID 1345084); details: Gynecologic cancer cell panel viability, ATPlite luminescence, 48 h, control line for the selectivity index; series mostly up to 57.5 µM; also: nearly all actives have a fitted effect of over 55% in size
Summary of the method: (§1)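 Cytotoxicity screen measuring ATP content by luciferase luminescence. Each compound is applied at five concentrations for 48 h at 37 C with 5% CO2.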

JEG-3 = test: as above; details: Gynecologic cancer cell panel viability, ATPlite luminescence, 48 h; series mostly up to 57.5 µM
Summary of the method: as §1

OV90 = test: as above; details: Gynecologic cancer cell panel viability, ATPlite luminescence, 48 h; series mostly up to 57.5 µM
Summary of the method: as §1

PA-1 = test: as above; details: Gynecologic cancer cell panel viability, ATPlite luminescence, 48 h; series mostly up to 57.5 µM
Summary of the method: as §1

SKOV3 = test: as above; details: Gynecologic cancer cell panel viability, ATPlite luminescence, 48 h; series mostly up to 57.5 µM
Summary of the method: as §1

Tov-21-G = test: as above; details: Gynecologic cancer cell panel viability, ATPlite luminescence, 48 h; series mostly up to 57.5 µM
Summary of the method: as §1

Tov112D = test: as above; details: Gynecologic cancer cell panel viability, ATPlite luminescence, 48 h; series mostly up to 57.5 µM
Summary of the method: as §1

[1] = Drug repurposing screens with cells derived from glioblastoma tumor samples (AID 1345199); details: GBM patient neurospheres viability, ATP luminescence, 48 h; also: nearly all actives have a fitted effect of over 40% in size
Summary of the method: (§2)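 Four patient lines of CD133+ GBM neurospheres were screened at several concentrations; hits were retested in those lines plus three slower-growing GBM lines, using 48-hour treatment and ATP-based viability.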

astro = test: as above; details: viability, ATP luminescence, 48 h; series mostly up to 45.9 µM
Summary of the method: as §2

[2] = at 45.9 µM (top of the series), tumour line B
[3] = at 45.9 µM (top of the series), tumour line D
[4] = at 46 µM (top of the series), tumour line A
[5] = at 46.1 µM (top of the series), tumour line C
% is scaled to controls: 0 for no effect and ±100 for the full control effect.

Cc1ccc(=O)n(-c2ccccc2)c1
inactive: Potency (Hek293T) | Potency (JEG-3) | Potency (OV90) | Potency (PA-1) | Potency (SKOV3) | Potency (Tov-21-G) | Potency (Tov112D) | activity, negative = cell killing [1, 2] -7.87% | activity, negative = cell killing [1, 3] 11.3% | activity, negative = cell killing [1, 4] -13.3% | activity, negative = cell killing [1, 5] -7.43%

Cc1ccc(S(=O)(=O)NC(=O)NN2CCCCCC2)cc1
inactive: Potency (Hek293T) | Potency (JEG-3) | Potency (OV90) | Potency (PA-1) | Potency (SKOV3) | Potency (Tov-21-G) | Potency (Tov112D) | activity, negative = cell killing [1, 2] 5.62% | activity, negative = cell killing [1, 3] 15.6% | activity, negative = cell killing [1, 4] -3.14% | activity, negative = cell killing [1, 5] -5.87%

c1cnc(N2CCN(Cc3ccc4c(c3)OCO4)CC2)nc1
inactive: Potency (Hek293T) | Potency (JEG-3) | Potency (OV90) | Potency (PA-1) | Potency (SKOV3) | Potency (Tov-21-G) | Potency (Tov112D) | activity, negative = cell killing [1, 2] -3.93% | activity, negative = cell killing [1, 3] -6.17% | activity, negative = cell killing [1, 5] -21.6%

O=C(O)CN(CCN(CC(=O)O)CC(=O)O)CCN(CC(=O)O)CC(=O)O
inactive: Potency (Hek293T) | Potency (JEG-3) | Potency (OV90) | Potency (PA-1) | Potency (SKOV3) | Potency (Tov-21-G) | Potency (Tov112D) | activity, negative = cell killing [1, 2] -4.92% | activity, negative = cell killing [1, 3] -0.113% | activity, negative = cell killing [1, 5] -9.95%

C[N+](C)(C)CCOC(=O)CCC(=O)OCC[N+](C)(C)C
inactive: Potency (Hek293T) | Potency (JEG-3) | Potency (OV90) | Potency (PA-1) | Potency (SKOV3) | Potency (Tov-21-G) | Potency (Tov112D) | activity, negative = cell killing [1, 2] 5.74% | activity, negative = cell killing [1, 3] -9.68% | activity, negative = cell killing [1, 4] -19.2% | activity, negative = cell killing [1, 5] 9.88% | Potency (astro)

CN=C(NC#N)NCCSCc1nc[nH]c1C
inactive: Potency (Hek293T) | Potency (JEG-3) | Potency (OV90) | Potency (PA-1) | Potency (SKOV3) | Potency (Tov-21-G) | Potency (Tov112D) | activity, negative = cell killing [1, 2] -8.34% | activity, negative = cell killing [1, 3] -15.2% | activity, negative = cell killing [1, 4] -11.7% | activity, negative = cell killing [1, 5] -4.17% | Potency (astro)

NC(=O)c1cn(Cc2c(F)cccc2F)nn1
inactive: Potency (Hek293T) | Potency (JEG-3) | Potency (OV90) | Potency (PA-1) | Potency (SKOV3) | Potency (Tov-21-G) | Potency (Tov112D) | activity, negative = cell killing [1, 2] -2.3% | activity, negative = cell killing [1, 3] -3.04% | activity, negative = cell killing [1, 4] -26.2% | activity, negative = cell killing [1, 5] -19.6% | Potency (astro)

C[N+](C)(C)CCCCCCCCCC[N+](C)(C)C
inactive: Potency (Hek293T) | Potency (JEG-3) | Potency (OV90) | Potency (PA-1) | Potency (SKOV3) | Potency (Tov-21-G) | Potency (Tov112D) | activity, negative = cell killing [1, 2] -8.43% | activity, negative = cell killing [1, 3] -24.4% | activity, negative = cell killing [1, 4] -24.5% | activity, negative = cell killing [1, 5] -2.46% | Potency (astro)
